Screening data deposited in PubChem by Broad Institute.
PrP 5UTR inh: suppresses PrP 5' UTR mRNA reporter expression | cell-based PrP 5' UTR mRNA reporter, plate reader | inhibition, % (concentration not given with the values) | 340,000 compounds, 0.35% hits | AID 488862; in the data active means inhibition above about 52%; further: 0 = median of the neutral control wells
TcdB inh: inhibitors of Clostridioides difficile toxin B glycohydrolase; inhibition, % at 9.99 µM; 350,000 compounds, 0.24% hits; P18177; TcdB glycohydrolase enzymatic assay, plate reader; in the data active means inhibition above about 10%
Target sequence (P18177 whole entry, looked up): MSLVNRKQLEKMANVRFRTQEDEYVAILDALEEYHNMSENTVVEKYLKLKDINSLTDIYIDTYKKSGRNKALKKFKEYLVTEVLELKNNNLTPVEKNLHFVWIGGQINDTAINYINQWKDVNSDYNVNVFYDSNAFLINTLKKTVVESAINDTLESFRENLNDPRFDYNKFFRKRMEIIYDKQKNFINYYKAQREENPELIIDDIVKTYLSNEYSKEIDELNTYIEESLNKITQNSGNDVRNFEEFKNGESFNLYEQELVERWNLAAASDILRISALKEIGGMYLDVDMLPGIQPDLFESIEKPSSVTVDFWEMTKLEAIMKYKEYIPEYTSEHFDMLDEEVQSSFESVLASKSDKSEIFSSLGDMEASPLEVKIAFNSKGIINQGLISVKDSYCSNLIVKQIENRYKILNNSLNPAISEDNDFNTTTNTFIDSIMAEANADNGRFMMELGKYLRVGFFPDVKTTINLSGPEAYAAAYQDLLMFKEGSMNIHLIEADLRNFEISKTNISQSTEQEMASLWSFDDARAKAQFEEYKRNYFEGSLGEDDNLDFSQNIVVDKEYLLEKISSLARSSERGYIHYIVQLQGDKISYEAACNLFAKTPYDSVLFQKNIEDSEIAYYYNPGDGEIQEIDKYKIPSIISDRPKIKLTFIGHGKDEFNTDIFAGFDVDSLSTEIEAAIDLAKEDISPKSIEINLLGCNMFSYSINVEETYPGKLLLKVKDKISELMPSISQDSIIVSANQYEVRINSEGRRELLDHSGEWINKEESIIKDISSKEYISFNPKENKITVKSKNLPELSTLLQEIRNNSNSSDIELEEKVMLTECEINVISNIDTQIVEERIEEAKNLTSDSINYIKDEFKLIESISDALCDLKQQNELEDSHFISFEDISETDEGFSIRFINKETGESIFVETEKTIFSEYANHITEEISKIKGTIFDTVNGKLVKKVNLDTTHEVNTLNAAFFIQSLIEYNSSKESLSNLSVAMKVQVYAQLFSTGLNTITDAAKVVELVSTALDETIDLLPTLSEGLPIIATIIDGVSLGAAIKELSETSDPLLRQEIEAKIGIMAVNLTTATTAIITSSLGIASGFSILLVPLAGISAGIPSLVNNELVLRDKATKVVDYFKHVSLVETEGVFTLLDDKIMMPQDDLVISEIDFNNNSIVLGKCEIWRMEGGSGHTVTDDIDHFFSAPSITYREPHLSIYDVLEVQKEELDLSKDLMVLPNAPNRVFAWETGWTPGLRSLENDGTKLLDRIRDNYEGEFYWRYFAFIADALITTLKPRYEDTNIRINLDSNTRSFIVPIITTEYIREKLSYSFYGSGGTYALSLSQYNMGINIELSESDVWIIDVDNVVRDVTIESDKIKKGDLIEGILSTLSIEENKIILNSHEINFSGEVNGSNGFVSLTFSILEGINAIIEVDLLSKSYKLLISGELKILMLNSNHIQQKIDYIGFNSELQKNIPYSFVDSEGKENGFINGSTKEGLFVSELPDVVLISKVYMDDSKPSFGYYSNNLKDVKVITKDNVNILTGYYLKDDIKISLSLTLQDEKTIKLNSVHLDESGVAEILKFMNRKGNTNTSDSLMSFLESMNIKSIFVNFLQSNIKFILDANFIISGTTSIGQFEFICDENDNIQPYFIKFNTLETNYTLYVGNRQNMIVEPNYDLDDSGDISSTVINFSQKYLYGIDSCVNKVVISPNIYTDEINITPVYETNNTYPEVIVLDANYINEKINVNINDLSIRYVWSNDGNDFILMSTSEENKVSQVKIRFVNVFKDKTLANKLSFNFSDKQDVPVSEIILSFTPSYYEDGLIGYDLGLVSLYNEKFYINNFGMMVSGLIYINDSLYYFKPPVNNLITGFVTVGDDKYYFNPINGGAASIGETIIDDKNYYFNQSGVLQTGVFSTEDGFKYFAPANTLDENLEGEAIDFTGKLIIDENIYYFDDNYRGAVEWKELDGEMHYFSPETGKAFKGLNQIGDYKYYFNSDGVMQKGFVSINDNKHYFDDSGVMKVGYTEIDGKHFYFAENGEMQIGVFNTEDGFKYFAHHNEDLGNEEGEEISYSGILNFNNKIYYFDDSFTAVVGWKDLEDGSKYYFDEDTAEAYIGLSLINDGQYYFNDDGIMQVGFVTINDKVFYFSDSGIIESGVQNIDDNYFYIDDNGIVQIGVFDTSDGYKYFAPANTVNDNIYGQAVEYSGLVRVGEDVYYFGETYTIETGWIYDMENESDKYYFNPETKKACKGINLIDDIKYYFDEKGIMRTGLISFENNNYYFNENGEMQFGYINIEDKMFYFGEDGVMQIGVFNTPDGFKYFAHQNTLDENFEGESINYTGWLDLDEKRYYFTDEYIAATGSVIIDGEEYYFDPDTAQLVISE
PfHsp40 yeast: rescue of PfHsp40-mediated yeast toxicity; S. cerevisiae expressing PfHsp40, growth rescue, ATP luminescence; growth rescue, % at 12.5 µM; 340,000 compounds, 0.68% hits; AID 504582; in the data active means growth rescue above about 28%, passing the limit was not always enough;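 further: yeast W303a lacking pdr1 and pdr3 grown in galactose medium; growth measured after three days at 30 °C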
FadD28 FP inh: M. tuberculosis FadD28 bisubstrate binding inhibition; inhibition, % at 12.5 µM; AID 588549; FadD28 bisubstrate probe binding, fluorescence polarization; 360,000 compounds, 0.22% hits; in the data active means inhibition above about 8.5%, passing the limit was not always enough
Yp Topo-I inh: Y. pestis Topo-I inhibition via cleavage products; Y. pestis Topo-I cleavage product accumulation, plate reader; activity, % at 10 µM; 360,000 compounds, 0.064% hits; in the data active means activity above about 50%, passing the limit was not always enough
BioA inh: BioA (M. tuberculosis) enzyme inhibition; purified M. tuberculosis BioA enzyme, plate reader; inhibition, % at 9.99 µM; 360,000 compounds, 0.096% hits; AID 602481; in the data active means inhibition above about 40%
Active calls of the source: *; nt = no result shown; ! = a repeat was not active. The list is not random: actives were taken first. Their share in the collection is about 1.2%.

SMILES	PrP 5UTR inh	TcdB inh	PfHsp40 yeast	FadD28 FP inh	Yp Topo-I inh	BioA inh
CNC[C@H]1Oc2cc(C#Cc3cccnc3)ccc2S(=O)(=O)N([C@@H](C)CO)C[C@@H]1C	nt	1	nt	nt	nt	5
Cc1ccc(CSCCNC(=O)c2ccc(N(C)S(=O)(=O)c3ccccc3)cc2)cc1	1	nt	1	8.8*	14	nt
CCOc1ccc(C(=O)Nc2ccc(Cc3ccncc3)cc2)cc1Br	-6	0	60*	-1	11	nt
O=C(C[C@H]1CC[C@@H](NC(=O)c2ccccc2)[C@H](CO)O1)NCc1ccc(Oc2ccccc2)cc1	nt	0	nt	nt	nt	-2
CC[C@H](C)/C=C(C)/C=C/c1cc2c(cn1)C(=O)[C@@](C)(OC(C)=O)C(O)=C2Cl	nt	1	nt	11*	13	3
CC(C)NC(=O)Nc1cccc2c1O[C@@H](CN(C)Cc1ccc(C(F)(F)F)cc1)[C@H](C)CN([C@@H](C)CO)C2=O	nt	1	nt	nt	nt	nt
O=C(/C=C/c1cccs1)NC(=S)NNC(=O)c1ccccc1O	-19	1	nt	-1	-5	nt
CC(C)=CCc1c(O)cc(O)c2c1OC(c1ccc(O)cc1)CC2=O (stereo not given)	-34	7	262*	-9	-9	2
C[N+]1(CCCCSc2ccc(O)cc2)CCCCC1	-7	22*	0	1	-7	-3
COc1cccc(-c2ccc3n(c2=O)C[C@@H]2[C@@H](CO)[C@H](C(=O)N(C)C)[C@H]3N2Cc2cncnc2)c1	nt	-1	nt	nt	nt	-1
O=[N+]([O-])c1ccc(-c2nc(-c3cccs3)c(-c3cccs3)[nH]2)cc1	-27	1	438*	-4	-35	-2
O=C(c1nnsc1S(=O)c1ccc(Cl)cc1)N1CCOCC1 (stereo not given)	2	1	143*	-4	0	-2
CNC(=O)C[C@H]1CC[C@@H]2[C@H](COc3ccc(NC(=O)Nc4ccc(C)cc4)cc3C(=O)N2C)O1	nt	11*	nt	nt	nt	2
O=C(CCN1CCCCC1)N[C@H]1CC[C@@H](CCNS(=O)(=O)c2ccccc2)O[C@@H]1CO	nt	nt	nt	nt	nt	0
C/C(=N/NS(=O)(=O)c1ccc(Br)cc1)c1ccc(C)o1	-29	-1	-1	0	0	nt
COc1ccc(CN2CCN(C(c3ccc(F)cc3)c3ccc(F)cc3)CC2)c(OC)c1OC	-2	1	39*	-4	14	1
COc1cc2nncc(SC)c2cc1OC	0	11*	-1	-1	9	5
Cc1onc(-c2ccccc2)c1C(=O)Nc1ncc([N+](=O)[O-])s1	-13	-1	1	2	-2	1
C[C@H](CO)N1C[C@H](C)[C@@H](CN(C)Cc2cncnc2)Oc2ncc(/C=C/c3ccccc3)cc2C1=O	nt	-3	nt	nt	nt	-2
COc1ccc(/C=C/c2nc3ccccc3n2C)cc1	1	13*	-3	-1	12	nt
CC(/C=N/n1c(COc2ccccc2)n[nH]c1=S)=C\c1ccccc1	-9	1	67*	-5	5	6
O=C(Nc1cccnc1)c1ccc2ccccc2c1O	-72	9	173*	-1	-3	1
CCc1ccc(OCC(=O)c2c(O)c3ccccc3oc2=O)cc1	-26	1	0	-2	1	nt
C(=N\N1CCOCC1)/c1ccsc1	-7	1	94*	0	-1	1
c1ccc(C2=Nc3ccccc3OC2)cc1	-35	nt	50*	-1	-8	-1
SMILES	PrP 5UTR inh	TcdB inh	PfHsp40 yeast	FadD28 FP inh	Yp Topo-I inh	BioA inh
CC(C)c1ccc(N(CC(=O)NCc2ccc(F)cc2)C(=O)c2snc(C(N)=O)c2N)cc1	-2	1	-1	1	67*	-2
O=C1CC(c2ccccc2)c2cccc(F)c21 (stereo not given)	-31	1	39*	-3	-7	7
Cc1cccc(CS(=O)(=O)c2ncc(Cl)c(C(=O)Nc3c(C)cccc3C)n2)c1	-5	0	0	0	-2	1
Cc1[nH]n(-c2ccccc2)c(=O)c1/C=N/NC(=O)c1ccc(O)cc1O	5	1	52*	0	-2	2
COc1ccc(Nc2nc3ccc(OC)cc3s2)cc1	-48	1	8	2	-12	nt
O=C(N/N=C/C(Cl)=C\c1ccccc1)c1cnccn1	-15	nt	0	-1	-7	45*
Cc1[nH][nH]c(=O)c1N=Nc1ccccc1Cl	-11	2	0	-1	-5	nt
Cc1nn(CCOc2ccccc2)c(=O)n1-c1ccccc1	-38	nt	1	0	6	2
O=C(NCCC1=CCCCC1)c1ccc(Cl)c(S(=O)(=O)N2CCOCC2)c1	-7	nt	-1	1	6	-2
CNC(=O)c1c(NC(=O)CS(=O)(=O)c2ccccc2)sc(C)c1C	-19	2	51*	1	11	nt
CCCn1c(N2CCC(Cc3ccccc3)CC2)nc2c1c(=O)[nH]c(=O)n2C	-9	nt	7	-1	52*	3
CCOC(=O)c1ccc(NC(=O)/C=C/c2cccs2)cc1	-71	0	164*	-6	1	nt
CCCCNc1c(-c2ccc(OC)c(SC3CCCCC3)c2)nc2ccc(C)cn12	-12	0	0	-1	-14	-1
O=C(NCc1ccc2c(c1)OCO2)c1cccc(C(=O)NCc2ccc3c(c2)OCO3)c1	-29	nt	-1	-5	12	1
Fc1ccc(SCCc2ccccn2)cc1	-22	0	-1	-1	50*!	0
CCn1cc(C(=O)O)c(=O)c2cc(F)c(N3CCN(C(=S)NC(=O)c4ccccc4Br)CC3)cc21	-25	10*	0	-2	7	1
C[C@@H]1CN([C@@H](C)CO)S(=O)(=O)c2ccc(C3=CCCC3)cc2O[C@H]1CN(C)C(=O)C1CCCCC1	nt	1	nt	nt	nt	-1
CN1C(=O)c2cc(NC(=O)c3cccs3)ccc2OC[C@@H]2O[C@@H](CC(=O)NCC3CC3)CC[C@@H]21	nt	nt	nt	nt	nt	0
COc1ccc(C(=O)NNC(=S)NC(=O)/C=C/c2cccs2)cc1	6	-1	74*	-2	4	nt
COc1ccc(NC(=O)Nc2cccc3c2O[C@@H](CN(C)Cc2ccc(Cl)c(Cl)c2)[C@@H](C)CN([C@H](C)CO)C3=O)cc1	nt	nt	nt	nt	nt	-1
CCC(=O)N[C@H]1CC[C@H](CCNS(=O)(=O)c2ccc(Cl)cc2)O[C@@H]1CO	nt	0	nt	nt	nt	-2
C=C1c2cccc(O)c2C(=O)C2C(=O)[C@]3(O)C(=O)C(C(N)=O)C(=O)[C@@H](N(C)C)[C@@H]3[C@@H](O)[C@H]12 (stereo not given in full)	-19	-1	60*	3	-12	-1
CC1CCC2[C@@H](C)C(=O)OC3O[C@]4(C)CCC1C32OO4 (stereo not given in full)	-6	0	110*	-5	3	0
CCn1c(SCC(=O)N2CCCc3ccccc32)nnc1-c1ccoc1C	-29	nt	0	-4	8	-1
Cc1ccc(NC(=O)c2cc(C)on2)cc1	-72	nt	-1	1	-2	nt
